Experimental data: ChEMBL document CHEMBL3433997, “St. Jude Leishmania screening dataset” (2016)

How the values were obtained:
Assay type in all cases: functional
[1] = target: Solute carrier family 2, facilitated glucose transporter member 1 (Homo sapiens) (UniProt P11166); test: ST_JUDE_LEISH: Cytotoxicity at 2uM final concentration against transgenic Leishmania Mexicana promastigotes LmGLUT1 that are glucose transport deficient and complemented with the human glucose transporter GLUT1. Activity is measured by DNA content using SYBR green in vitro
Chain of Solute carrier family 2, facilitated glucose transporter member 1 (Homo sapiens) (P11166 whole entry): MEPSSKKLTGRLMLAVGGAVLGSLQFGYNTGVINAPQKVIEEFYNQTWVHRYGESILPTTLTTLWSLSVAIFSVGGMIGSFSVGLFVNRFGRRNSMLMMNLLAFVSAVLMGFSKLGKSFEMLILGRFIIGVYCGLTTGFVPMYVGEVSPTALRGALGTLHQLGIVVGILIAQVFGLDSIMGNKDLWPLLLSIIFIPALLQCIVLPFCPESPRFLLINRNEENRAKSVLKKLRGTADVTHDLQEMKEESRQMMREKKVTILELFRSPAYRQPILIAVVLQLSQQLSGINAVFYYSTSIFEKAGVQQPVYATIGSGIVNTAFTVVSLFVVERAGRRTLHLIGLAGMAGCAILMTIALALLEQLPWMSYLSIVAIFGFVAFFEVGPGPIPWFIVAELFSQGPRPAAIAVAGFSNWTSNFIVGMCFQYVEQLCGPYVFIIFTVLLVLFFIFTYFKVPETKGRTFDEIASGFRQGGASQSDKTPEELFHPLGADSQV

[2] = target: Hexose transporter 1 (Plasmodium falciparum) (UniProt O97467); test: ST_JUDE_LEISH: Cytotoxicity at 2uM final concentration against transgenic Leishmania Mexicana promastigotes LmPfHT that are glucose transport deficient and complemented with the Plasmodium falciparum hexose transporter. Activity is measured by DNA content using SYBR green in vitro
[3] = target: Glucose transporter (Leishmania mexicana) (UniProt O61059); test: ST_JUDE_LEISH: Cytotoxicity at 2uM final concentration against transgenic Leishmania Mexicana promastigotes LmGT2 that are glucose transport deficient and complemented with the L. Mexicana glucose transporter 2. Activity is measured by DNA content using SYBR green in vitro

SMILES	inhibition [1] [%]	inhibition [2] [%]	inhibition [3] [%]
COc1ccc2nccc([C@@H](O)CN3CCC(NC(=O)c4ccc(OC)c(N)c4)CC3)c2c1	14.9	16.7	11.5
O=C(NCC1CCN(Cc2ccc3c(c2)OCCO3)C1)c1cc(-c2cccc(C(F)(F)F)c2)cs1 (stereo not drawn)	-2.67	-0.91	2.27
CCc1sc(-c2ccc(C(C)(C)C)cc2)nc1C(=O)NCCCN1CCCC1=O	-1.44	-2.22	-4.69
Cc1cc(N(C)CCN(C)C)nc(Nc2ccc(Cl)cc2)n1	5.23	5.67	7.48
COc1cc(Cc2cnc(N)nc2N)cc(OC(C)C)c1OC	-0.55	0.72	-0.54
COc1cccc2c(Oc3ccccc3C)ccnc12	-0.44	-1.86	0.33
COc1ccc2nccc(N(C)CC3(O)CCC(NCc4ccc5c(n4)NC(=O)CS5)CC3)c2n1 (stereo not drawn)	3.69	3.78	1.23
Fc1cccc(C=NN=c2cc[nH]c3ccc(C(F)(F)F)cc23)c1	9.27	8.79	5.06
CCc1cc(NC2CCN(C)CC2)nc(Nc2cccc(OC)c2)n1	15	10	6.53
Nc1cccc(CNCc2cccc(-c3ccc(-c4nc5ccccc5[nH]4)s3)c2)c1	7.77	8.55	5.7
COc1ccc(C(C)Nc2nc(N)c3cc(OC)c(OC)cc3n2)cc1 (stereo not drawn)	4.72	4.66	4.42
